MITF inh: human MITF inhibition, primary screen | AID 1259374 | O75030 | inhibition, % at 2.6 µM | hit rate 0.91% among 650,000 | AlphaScreen MITF homodimerization, bead proximity signal; in the data active means inhibition above about 50%
Target sequence (O75030 whole entry, looked up): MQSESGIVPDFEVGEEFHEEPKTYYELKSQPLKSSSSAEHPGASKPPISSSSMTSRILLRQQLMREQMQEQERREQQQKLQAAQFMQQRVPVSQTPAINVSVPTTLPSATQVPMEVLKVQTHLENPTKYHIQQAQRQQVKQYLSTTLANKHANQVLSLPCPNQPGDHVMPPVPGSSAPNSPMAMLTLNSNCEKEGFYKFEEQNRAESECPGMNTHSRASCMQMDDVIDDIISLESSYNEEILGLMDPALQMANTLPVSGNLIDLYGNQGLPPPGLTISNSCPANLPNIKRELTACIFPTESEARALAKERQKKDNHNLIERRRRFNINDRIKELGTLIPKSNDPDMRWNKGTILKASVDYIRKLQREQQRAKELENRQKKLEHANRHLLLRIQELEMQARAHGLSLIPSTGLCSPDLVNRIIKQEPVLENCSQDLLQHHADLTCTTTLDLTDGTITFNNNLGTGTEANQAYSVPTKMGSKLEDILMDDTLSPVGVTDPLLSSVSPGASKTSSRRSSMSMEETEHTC
TEAD-YAP block: TEAD-YAP interaction inhibition; HEK-TIYL cells, TEAD-Gal4/YAP UAS-luciferase luminescence; inhibition, % at 9.12 µM; hit rate 1.4% among 640,000; AID 1259422; in the data active means inhibition above about 32%
FBW7 act: human FBW7 E3 ligase activation, primary screen. Q969H0. hit rate 0.13% among 650,000. AlphaScreen FBW7–phospho-cyclin E peptide binding, activator screen. normalized activity (activation), % at 26.1 µM; in the data active means normalized activity above about 1.9%;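 further: purified mutant Fbw7 with reduced substrate affinity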
GPR151 ag: activates the human receptor GPR151 | Q8TDV0 | hit rate 1% among 650,000 | activation, % at 11.2 µM | PathHunter beta-arrestin GPR151 cells, luminescence; in the data active means activation above about 4.9%
Numbers stand for hits; 0 = inactive; ! = not confirmed by another sample. Compounds with a hit are over-represented: about 3.5% of the library has one in this group of screens.

SMILES	MITF inh	TEAD-YAP block	FBW7 act	GPR151 ag
COC(=O)C1=CN(CC2CCCO2)C=C(C(=O)OC)C1c1cccc(Oc2ccccc2)c1 (centres undefined)	0	0	2.4	0
O=c1oc2cc(O)ccc2cc1-c1nc(-c2cccs2)cs1	0	77.3	0	0
CCOc1ccc(S(=O)(=O)Nc2ccc3nc(C)n(-c4ccc(F)cc4)c(=O)c3c2)c(OCC)c1	0	49.8	0	0
Cc1ccc(S(=O)(=O)N2CCOCC2)c(C)c1N1CCCC1=O	0	0	0	0
COc1ccc2nc(N(CCn3cccn3)C(=O)c3cc4ccccc4o3)sc2c1	0	0	0	0
Cc1ccc(NC(=O)CN(Cc2ccccc2)S(=O)(=O)c2ccc(Br)cc2)cc1Cl	0	0	0	0
CSc1cnn(-c2ccccc2)c(=O)c1SC	0	0	1.9	0
CC1=NN(c2cccc(C(=O)O)c2)C(=O)/C1=C\c1ccco1	64.5	0	0	0
CC(C)Nc1ccc(C(=O)OC(C)C(=O)NC2CCCC2)cn1 (centres undefined)	0	0	0	0
Cc1c(Cl)cccc1NC(=O)c1cc(S(=O)(=O)NCc2ccco2)ccc1F	0	0	2.0	0
Cc1nnc(NC(=O)Cn2cnc3scc(-c4ccccc4)c3c2=O)s1	0	0	0	0
O=c1/c(=C\c2ccc(O)cc2)sc2nc3ccccc3n12	0	73	2.0	0
COc1ccc(/C=C2\SC(=Nc3cccc(O)c3)NC2=O)cc1OC	0	43	0	0
COc1ccc(Br)cc1/C=N/NC(=O)CSc1ncccn1	0	0	0	0
CCOC(=O)CN1CCN(c2ccc(-c3cccc(OC)c3)cn2)CC1	0	71.4	0	0
CCN(CC)C(=O)C(=O)Nc1cc(Cl)ccc1OC	0	0	0	0
Cc1cc(Nc2ccc(N3CCOCC3)cc2)nc(Nc2ccc3ncccc3c2)n1	0	57	0	0
COc1ccc(CCNc2cc(-c3ccc(OC)nc3)nc(N)n2)cc1	0	51	0	0
COc1cc(NC(=O)c2cccc(-n3cc(Nc4nc5ccccc5[nH]4)cn3)c2)cc(OC)c1OC	0	34	0	0
O=C(NCCN1CCOCC1)NCC12CC3CC(C1)CC(c1ccccc1)(C3)C2	0	0	0	0
CN(Cc1ccccc1)c1ccnc2c(-c3ccc(CO)cc3)cnn12	0	0	0	0
COc1ccccc1C(=O)Nc1cccc(N2CCC(NCCSC)CC2)c1	0	47	0	0
Cc1ccc(NC(=O)CN(C)CC(=O)Nc2ccc(F)c(F)c2F)c(Cl)c1	0	0	0	0
O=C(NNC(=S)NC(=O)C(c1ccccc1)c1ccccc1)c1ccccc1O	0	86	0	0
CSC1=C(C#N)C(c2cccs2)C2=C(CCCC2=O)N1 (centres undefined)	0	0	0	0
SMILES	MITF inh	TEAD-YAP block	FBW7 act	GPR151 ag
Cc1ccc(NC(=O)CSc2nc3ccccc3c(=O)n2NC(=O)c2ccc(F)cc2)cc1Cl	0	57.4	0	0
Clc1nc2ncccc2nc1-c1ccccc1	0	40.7	0	0
Cc1ccccc1NC(=O)C1CCCN1C(=O)Nc1ccccc1 (centres undefined)	0	0	0	0
Cc1cn[nH]c1C1CCCN(S(=O)(=O)c2ccc(-c3ccon3)s2)C1 (centres undefined)	0	0	0	0
CCCn1ccc2c(OCC(=O)Nc3ccc(OC)c(OC)c3)cccc2c1=O	0	37.8	0	0
COc1ccc(CCNc2cc(N3CCCCC3)ccc2[N+](=O)[O-])cc1OC	0	39	0	0
Cc1onc(-c2ccccc2)c1C1=N/C(=C\c2cccc(Br)c2)C(=O)O1	0	0	2.2	0
CC1CC2(C)Oc3ccccc3CC2C(C)C1CNCCCN(C)C (centres undefined)	0	38.2	0	0
O=[N+]([O-])c1cc2c(cc1CN1CCN(CCO)CC1)OCO2	0	0	0	0
CC(=O)n1nc(NCc2ccccc2)nc1NCc1ccccc1	0	0	0	0
O=C1OC(c2ccc(Cl)cc2)=C/C1=C\c1ccco1	53	0	0	0
CCS(=O)(=O)N1CCN(Cc2ccccc2[N+](=O)[O-])CC1	0	0	0	0
COC(=O)C1=C(C)NC(C)=C(C#N)C1c1cccs1 (centres undefined)	0	34.6!	0	0
CN(C)CCOc1cc(-c2cn[nH]c2)ccc1NC(=O)C(O)c1ccc(F)cc1 (centres undefined)	0	0	0	0
COCCCNC(=O)/C=C/c1ccc(Br)cc1	0	0	0	0
Cc1ccc(/C=C2/SC(=S)N(C(CCC(=O)O)C(=O)O)C2=O)o1 (centres undefined)	55	0	0	0
CCc1nn(Cc2ccc(C(=O)OC)o2)c(=O)c2cc3ccsc3n12	0	0	0	0
COC(=O)c1ccc(C)c(NS(=O)(=O)c2ccc(C)cc2)c1	0	55.8	0	0
